Laboratory results from PubChem BioAssay (NCI).
This is part of a sample that, as a whole, favours compounds with a hit. Of some 79,000 tested, about 15% had one in any assay. Active and inactive are the calls of the source. No stated cut-off is given here; in the data, active means growth inhibition above about 70%; inactive means the rest.

Assay: NCI Yeast Anticancer Drug Screen. Data for the bub3 strain (AID 167)
Conditions: S. cerevisiae bub3 mutant strain, hits give high values
Description: Growth inhibition of yeast strains with defined genetic alterations is measured as a screen for potential anti-cancer activity. Selected strains with alterations in DNA damage repair or cell cycle control were exposed to compounds and growth inhibition was measured relative to vehicle treated controls. The strain used in this assay is bub3

[1] = at 5.0 µM (retest, dose inferred, filed as 0.5)
[2] = at 50.0 µM (retest, dose inferred, filed as 5.0)

Measured: growth inhibition

Nc1ccc(N=Nc2ccc(-c3ccc(O)cc3)cc2)c2ccc(S(=O)(=O)O)cc12
inactive: at 1.2 µM -1% | at 3.7 µM -4% | [1] 9% | at 11.0 µM -2% | at 33.0 µM 15% | [2] 12% | at 50.0 µM 38.4% | at 100.0 µM -9%

O=CC1(F)CC1(c1ccccc1)c1ccccc1 (stereo not given)
inactive: at 1.2 µM -2% | at 3.7 µM -4% | [1] -3% | at 11.0 µM -6% | at 33.0 µM -4% | [2] 11% | at 50.0 µM 5.65%
active: at 100.0 µM 89%

Cc1ccc(S(=O)(=O)N/N=C/C(Br)=C(/Br)C(=O)O)cc1
active: at 33.0 µM 93% | at 100.0 µM 82%
inactive: at 1.2 µM -5% | at 3.7 µM 1% | [1] -27% | at 11.0 µM 49% | [2] 37% | at 50.0 µM 64.2%

Oc1ccc(N=Nc2ccc(Cl)cc2)cc1
inactive: at 1.2 µM 57% | at 3.7 µM 65%
active: [1] 81% | at 11.0 µM 94% | at 33.0 µM 99% | [2] 99% | at 50.0 µM 99.2% | at 100.0 µM 99%

O=C(Cc1ccccc1)NNc1nc(NNC(=O)c2ccncc2)nc(Nc2ccc([N+](=O)[O-])cc2)n1
inactive: at 1.2 µM -2% | at 3.7 µM -4% | [1] 6% | at 11.0 µM 11% | at 33.0 µM 17% | [2] 40% | at 100.0 µM 15%
active: at 50.0 µM 77.7%
